Screening results deposited in PubChem by several laboratories.
In the library only some 5.4% were active in any assay of this set; here they are far more common.
GAA850 FXN act – activators of GAA850 frataxin (FXN) promoter | activation, % at 6 µM | HEK293 lucGAA850 FXN promoter luciferase reporter, 24 h; percent of 10 µM SAHA response | hit rate 0.56% among 360,000;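 active means activation above the average of all compounds screened plus 3 SD, cutoff fixed separately per campaign, cut at about 7.5% in these data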
NR0B1 inh – inhibitors of human orphan nuclear receptor DAX1 (NR0B1) | P51843 | inhibition, % at 6.75 µM | hit rate 0.99% among 340,000 | AID 504766 | HEK293 Gal4-DAX1 luciferase reporter, luminescence;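 active means inhibition above the mean over all tested compounds plus 3 SD, cut at about 4.2% in these data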;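 further: inhibition shows as a rise in luminescence from relieved DAX1 repression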
HSF1 inh – HSF1 inhibition; NIH3T3-HGL HSE-luciferase, MG132-induced, luminescence 8 h; active compounds read low; activity change, negative = inhibition, % at 7.5 µM (by protocol); hit rate 0.77% among 300,000;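 active means more than half of replicate wells show activity change below -50%, luminescence cut by over half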;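 further: luciferase reports HSF-1 transcriptional activity via heat shock element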
AHR activator – human AHR activation | P35869 | AHR-responsive luciferase reporter cells, luminescence | activation, % at 5 µM | hit rate 2.5% among 320,000 | AID 2796; in the data active means activation above about 47%
Target sequence (P35869 whole entry, looked up): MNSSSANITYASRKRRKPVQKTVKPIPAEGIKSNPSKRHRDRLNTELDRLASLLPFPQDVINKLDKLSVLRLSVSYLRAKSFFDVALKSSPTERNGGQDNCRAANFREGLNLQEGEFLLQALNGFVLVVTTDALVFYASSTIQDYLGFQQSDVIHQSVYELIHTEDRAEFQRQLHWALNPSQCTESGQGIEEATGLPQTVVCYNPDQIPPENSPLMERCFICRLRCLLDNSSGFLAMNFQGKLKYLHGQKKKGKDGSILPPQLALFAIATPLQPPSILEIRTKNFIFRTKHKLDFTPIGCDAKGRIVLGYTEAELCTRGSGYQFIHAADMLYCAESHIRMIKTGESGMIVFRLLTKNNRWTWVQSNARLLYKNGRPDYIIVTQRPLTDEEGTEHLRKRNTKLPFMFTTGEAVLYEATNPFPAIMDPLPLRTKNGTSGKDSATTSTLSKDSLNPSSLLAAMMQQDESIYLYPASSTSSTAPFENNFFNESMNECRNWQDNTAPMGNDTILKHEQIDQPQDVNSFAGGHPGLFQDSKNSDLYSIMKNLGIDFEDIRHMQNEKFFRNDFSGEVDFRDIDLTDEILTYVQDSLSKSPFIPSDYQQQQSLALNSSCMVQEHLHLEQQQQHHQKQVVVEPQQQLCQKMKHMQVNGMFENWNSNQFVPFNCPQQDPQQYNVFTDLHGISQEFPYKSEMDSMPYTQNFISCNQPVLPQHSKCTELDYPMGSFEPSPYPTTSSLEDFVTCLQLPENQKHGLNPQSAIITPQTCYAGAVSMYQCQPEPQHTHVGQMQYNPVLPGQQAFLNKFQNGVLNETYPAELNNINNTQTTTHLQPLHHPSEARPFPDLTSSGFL
HSF1 activator – increases HSF-1 driven luciferase reporter signal; activation, % at 9 µM; NIH3T3-HGL HSF-1 luciferase reporter, MG132, 8 h; 100% = twice DMSO control signal; hit rate 1.7% among 300,000;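 active means mean replicate activation of at least 50% with a set share of replicates each reaching 50%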
GAA30 FXN cntr – counter-screen for GAA850 frataxin promoter activators: GAA30 promoter activation. activation, % at 6 µM. AID 588350. shares compounds with GAA850 FXN act. hit rate 66% among 1,900. HEK293 lucGAA30 FXN promoter luciferase, 24 h; DMSO = 0%, 5 µM ipriflavone = 100%;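 active means mean activation above the mean of solvent-only control wells plus 3 SD, cut at about 22% in these data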;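 further: counterscreen of GAA850 promoter hits where activity marks nonselective or luminescence artifacts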
GAA850 confirm – confirmation of GAA850 frataxin (FXN) promoter activators; HEK293 lucGAA850 FXN promoter luciferase reporter, 24 h; 100% = activation by SAHA; shares compounds with GAA850 FXN act; hit rate 86% among 1,900; activation, % at 6 µM;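 active means mean activation above a set limit taken from the primary screen, cut at about 8% in these data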
A number is an active result.

Screening C[C@@H]1CN([C@H](C)CO)S(=O)(=O)c2ccc(Br)cc2O[C@@H]1CN(C)Cc1ccc(-c2ccccc2)cc1 returned GAA850 FXN act 14.4, NR0B1 inh inactive, GAA30 FXN cntr 24.0 and GAA850 confirm 10.9.
`N#Cc1c(N)nc(SCc2ccccn2)c(C#N)c1-c1cccs1` gave GAA850 FXN act 20, NR0B1 inh inactive, HSF1 inh inactive, AHR activator inactive, HSF1 activator inactive, GAA30 FXN cntr 26 and GAA850 confirm 19.
O=C(c1ccc(-c2ccc(Cl)cc2Cl)o1)N1CCOCC1 was read as GAA850 FXN act 9.1, NR0B1 inh 4.4, HSF1 inh inactive, AHR activator inactive, HSF1 activator 59.9, GAA30 FXN cntr 114.3 and GAA850 confirm 46.4.
`O=C(Nc1ccon1)c1cc2c(s1)CCCCCC2` gave GAA850 FXN act 8.8, NR0B1 inh inactive, HSF1 inh inactive, AHR activator inactive, HSF1 activator inactive, GAA30 FXN cntr 112.8 and GAA850 confirm 36.1.
For O=C(NNc1ccccc1)NC(Cc1ccccc1)C(=O)O (stereo unspecified) the results were GAA850 FXN act inactive and NR0B1 inh inactive.
C=C1c2cccc(O)c2C(O)=C2C(=O)[C@]3(O)C(O)=C(C(N)=O)C(=O)[C@@H](N(C)C)[C@@H]3[C@@H](O)[C@H]12 was read as GAA850 FXN act 16.5, NR0B1 inh inactive, HSF1 inh inactive, AHR activator inactive, HSF1 activator inactive, GAA30 FXN cntr 28.4 and GAA850 confirm 9.6.
C=C1CC(Cn2cc(Br)c(=O)[nH]c2=O)(c2ccc(-c3ccccc3)cc2)OC1=O (stereo unspecified) was read as GAA850 FXN act 11, NR0B1 inh inactive, HSF1 inh inactive, HSF1 activator inactive, GAA30 FXN cntr inactive and GAA850 confirm 52.
O=C(NC1CCCCC1)C(c1cccs1)N(C(=O)Cc1c[nH]c2ccccc12)c1ccc(F)cc1 (stereo unspecified) was read as GAA850 FXN act 10, NR0B1 inh inactive, HSF1 inh inactive, AHR activator inactive, HSF1 activator 51, GAA30 FXN cntr inactive and GAA850 confirm inactive.
Screening COC(=O)CSc1nc2nc(C)c(Br)cc2[nH]1 returned GAA850 FXN act inactive, NR0B1 inh inactive, HSF1 inh inactive, AHR activator inactive and HSF1 activator inactive.
`CC(=O)OCCn1c([N+](=O)[O-])cnc1C=[N+]([O-])C1CCCCC1` gave GAA850 FXN act inactive and NR0B1 inh inactive.
`COc1ccc(OC)c(-c2cc(C(=O)Nc3c(C)nn(Cc4ccccc4)c3C)no2)c1` gave GAA850 FXN act 7.8, NR0B1 inh inactive, HSF1 inh inactive, AHR activator inactive, HSF1 activator inactive, GAA30 FXN cntr inactive and GAA850 confirm 12.5.
CCC(=O)Nc1cccc(NC(=O)c2ccc(C)c([N+](=O)[O-])c2)c1 was read as GAA850 FXN act inactive, NR0B1 inh inactive, HSF1 inh inactive, AHR activator inactive and HSF1 activator inactive.
`COc1ccc(NC(=O)C2(C)CCN2Cc2ccc(OC)c3ccccc23)cc1OC` (stereo unspecified) gave GAA850 FXN act 7.7, GAA30 FXN cntr 22 and GAA850 confirm 13.
For O=C(Nc1ccc2c(c1)CCCN2C(=O)c1cccs1)c1c(F)cccc1Cl the results were GAA850 FXN act inactive, NR0B1 inh inactive, HSF1 inh inactive, AHR activator inactive and HSF1 activator inactive.
For CCNC(=S)Nc1ccc(NC(=O)c2ccccc2O)cc1 the results were GAA850 FXN act inactive, NR0B1 inh inactive, HSF1 inh inactive, AHR activator inactive and HSF1 activator inactive.
Screening CCn1nnc(NC(=O)C(c2ccccc2)c2ccccc2)n1 returned GAA850 FXN act inactive, NR0B1 inh inactive, HSF1 inh inactive, AHR activator inactive and HSF1 activator inactive.
Screening CC(C)(C)OC(=O)CC(S(=O)(=O)c1ccccc1)S(=O)(=O)c1ccccc1 returned GAA850 FXN act 18, NR0B1 inh inactive, GAA30 FXN cntr inactive and GAA850 confirm 42.
For O=C(c1ccc(F)cc1)N1CCN(c2ccc([N+](=O)[O-])cc2-n2cccc2)CC1 the results were GAA850 FXN act inactive, HSF1 inh inactive, AHR activator inactive and HSF1 activator inactive.
For COc1c(C)cc(Br)cc1C(=O)Nc1cccc(NC(=O)c2ccco2)c1 the results were GAA850 FXN act inactive, NR0B1 inh inactive, HSF1 inh inactive, AHR activator inactive and HSF1 activator inactive.
O=C(c1ccco1)N1CCN(C(=O)c2ccc(-c3ccccc3Cl)o2)CC1 was read as GAA850 FXN act 7.6, NR0B1 inh inactive, AHR activator inactive, GAA30 FXN cntr 88.1 and GAA850 confirm 30.4.
`CCOc1ccc(Nc2ncnc3c2cnn3-c2ccccc2)cc1` gave GAA850 FXN act 13, NR0B1 inh inactive, HSF1 inh inactive, AHR activator inactive, HSF1 activator inactive, GAA30 FXN cntr 67 and GAA850 confirm 21.
For O=C(CN1CCN(Cc2ccccc2F)C1=O)NCc1cccnc1 the results were GAA850 FXN act 12.9, NR0B1 inh inactive, HSF1 inh inactive, AHR activator inactive, HSF1 activator inactive, GAA30 FXN cntr inactive and GAA850 confirm inactive.
Screening COc1cc(/C=N/Nc2ccccn2)ccc1OCC(C)C returned GAA850 FXN act 7.8, NR0B1 inh inactive, HSF1 inh inactive, AHR activator 71.5, HSF1 activator inactive, GAA30 FXN cntr 87.0 and GAA850 confirm 38.4.
`Cc1nc2nc(-c3ccccc3)nn2c(C)c1C` gave GAA850 FXN act 7.6, NR0B1 inh inactive, HSF1 inh inactive, AHR activator inactive, HSF1 activator inactive, GAA30 FXN cntr 115.2 and GAA850 confirm 40.8.
O=S(=O)(NCC(Nc1ccc(Cl)cc1)c1ccccc1)c1ccc(Cl)cc1 (stereo unspecified) was read as GAA850 FXN act 8.5, NR0B1 inh inactive, HSF1 inh inactive, AHR activator inactive, HSF1 activator inactive, GAA30 FXN cntr inactive and GAA850 confirm 10.0.
For CCNC(=O)CC1C(=O)N(c2ccccc2)C(=O)N1CCOC (stereo unspecified) the results were GAA850 FXN act inactive, NR0B1 inh inactive, HSF1 inh inactive, AHR activator inactive and HSF1 activator inactive.
Cc1ccc(N(C(=O)Cc2cccs2)C(C(=O)NC2CCCCC2)c2ccccn2)cc1C (stereo unspecified) was read as GAA850 FXN act 13, NR0B1 inh inactive, HSF1 inh inactive, AHR activator inactive, HSF1 activator inactive, GAA30 FXN cntr inactive and GAA850 confirm 11.
Screening O=C1CN(c2nc(-c3cccs3)nc3sc4c(c23)CCCC4)CCN1 returned GAA850 FXN act 9.3, NR0B1 inh inactive, HSF1 inh inactive, AHR activator inactive, HSF1 activator inactive, GAA30 FXN cntr 49 and GAA850 confirm 23.
CSc1cccc(N2CC(C(=O)NCCC3=CCCCC3)CC2=O)c1 (stereo unspecified) was read as GAA850 FXN act inactive, NR0B1 inh inactive, HSF1 inh inactive, AHR activator inactive and HSF1 activator inactive.
For COC(=O)c1[nH]c2cc(OC)ccc2c1NC(=O)c1c(F)cccc1F the results were GAA850 FXN act inactive, NR0B1 inh inactive, HSF1 inh inactive, AHR activator inactive and HSF1 activator inactive.
